The whole screen tested about 52,000 compounds, of which about 4,300 (8.3%) were called active. What follows is part of a selection rich in actives, with near analogues and random picks from the rest. Unmarked numbers belong to inactive results. No stated cut-off is given here; in the data, active means survival mostly below about 52% (no sharp cut-off); inactive means mostly above about 56%.

In the assay the test system is DeltatarO mutant. Nature of the assay: growth inhibition of S. aureus wild type versus tarO mutant, primary screen, teichoic acid synthesis inhibitors, RN4220, OD600 (AID 463173). The settings on record: OD600, 18 h, stronger effect = lower value, screened at 18.75 µg/mL (by protocol).
Turning to `Cc1c(Cl)cccc1-n1ncc(C(=O)NC2CCCC2)c1C1CCN(C(=O)OC(C)(C)C)CC1`, the survival was 102%.
To `COC(=O)c1ccccc1NC(=O)Cn1cnc2sc(C)c(S(=O)(=O)N3CCC(C)CC3)c2c1=O` belongs 59%; to `O=C(NCCSc1c[nH]c2ccccc12)c1ccccc1Cl`, 57%.
In the case of `CC(C)NC(=O)c1cc2c(Cl)nc3ccccc3c2s1` it was 56%.
Turning to `COc1ccc(-c2nc3ccccc3n3c(-c4cccc(C)c4)c4c(=O)n(C)c(=O)n(C)c4c23)cc1`, the survival was 71%.
In the case of `COc1ccc(Cl)cc1NC(=O)Cn1c(=O)n(Cc2nc(C)no2)c(=O)c2ccccc21` it was 83%.
In the case of `CCOc1ccc(C(=O)NCCc2sc(-c3ccc(OC)c(OC)c3)nc2C)cc1`, the survival is 109%.
Regarding `CCOc1ccc(CCNC(=O)CCCn2nc(C)c3sc4ccccc4c3c2=O)cc1`, the survival is 72%.
For `Cc1oc2ncnc(N3CCCCC3)c2c1C(=O)N1CCN(c2ccc(Cl)cc2)CC1`, the survival is 60%.
To `COc1ccccc1C(=O)Nc1ccc(S(=O)(=O)Nc2nc(C)cc(C)n2)cc1` belongs 61%; to `O=C1C(c2nc3ccccc3[nH]2)=C(O)c2ccccc21`, 74%.
In the case of `CCOc1ccc(Cn2c(-c3ccc(OCC)c(OC)c3)nc3ccccc32)cc1OC` it was 79%; in that of `CCOCCCNC(=O)C1CCN(c2nn3cc(-c4ccc(F)cc4)nc3s2)CC1`, 86%.
As for `COc1ccc2nc(NC(=O)c3nc(S(=O)(=O)Cc4ccccc4F)ncc3Cl)sc2c1`, the survival is 61%.
With `COc1cccc(-c2ccnc3c(-c4ccc(F)cc4)c(C)nn23)c1`, the survival was 93%.
`CC(C)CN(CCNC(=O)CCN1N=C(c2ccccc2)CCC1=O)CC(C)C`: the survival was 84%.
To `Cc1nn(-c2ccccc2)c(-n2cccc2)c1C(=O)NCc1ccccc1Cl` belongs 2% (active).
As to `COc1ccc(NC(=O)C2(c3cccs3)CCOCC2)cc1Cl`, the survival is 91%.
To `CC(=O)Nc1ccc(C2Sc3ccccc3NC3=C2C(=O)c2ccccc23)cc1` (centres undefined) belongs 116%; to `CCc1ccc(NC(=O)c2sc3nc4c(cc3c2N)CN(CC)CC4)cc1`, 49% (active).
In the case of `Cc1cccc(NC2=NCC(=O)N2Cc2ccccc2)c1` it was 89%; in that of `COc1ccc(/C=C(\NC(=O)c2ccccc2)C(=O)NC2CCCCC2)cc1`, 86%; in that of `Cc1ccc(S(=O)(=O)Nc2cc3c(cc2N2CCOCC2)n(C)c(=O)n3C)cc1`, 90%.
For the compound `CCc1ccccc1NC(=O)Cn1c(=O)n(CCCS(=O)(=O)C2CCCCC2)c(=O)c2ccccc21`, the survival is 86%.
In the case of `Cc1ccc(-n2c(=O)c3oc4ccccc4c3n(CC(=O)Nc3ccccc3)c2=O)cc1C` it was 54%.
To `NC(=O)c1c(NC(=O)CS(=O)(=O)c2ccc(Cl)cc2)sc2c1CCCCC2` belongs 82%.
To `COc1ccc(NC(=O)CN(C)S(=O)(=O)c2ccc3nc(C)sc3c2)cc1Cl` belongs 82%.
With `CCOC(=O)c1ccccc1NC(=O)N1CC(C)Oc2ccc(C)cc21` (centres undefined), the survival is 50%.
With `COc1ccccc1N1CCN(C(CNC(=O)C(=O)NCCCN(C)C)c2cccnc2)CC1` (centres undefined), the survival is 61% (active).
Consider `COc1ccccc1Nc1nc2ccc(Cl)cc2nc1-n1nc(C)cc1C`, for which the survival is 133%.
To `COc1cccc(N2CCN(C(=O)CCc3c(C)nc4c(c3C)c(=O)n(C)c(=O)n4C)CC2)c1` belongs 98%; to `CCCSc1ncc(Cl)c(C(=O)Nc2scc(-c3ccc(C)cc3)c2C(=O)OCC)n1`, 62%.
In the case of `CC1CCN(c2oc(-c3cccs3)nc2S(=O)(=O)c2ccc(Cl)cc2)CC1` it was 17% (active).
In the case of `COc1cccc(CNC(=O)c2c3c(nc4ccccc24)C(=O)N(C2CCCCC2)C3)c1` it was 46% (active).
On to `Cc1cc(C)c(Cn2c(C(O)c3ccccc3)nc3ccccc32)c(C)c1` (centres undefined), for which the survival is 31% (active).
In the case of `COc1ccc(-c2cn3c(n2)sc2cc(C(=O)NCCc4ccccc4)ccc23)cc1`, the survival is 86%.
In the case of `Cc1cc(C)cc(NC(=O)Nc2ccc3nc(N4CCN(C)CC4)cc(C)c3c2)c1` it was 117%; in that of `O=C(Cn1c(C(=O)N(Cc2ccco2)CC2CCCO2)cc2sccc21)c1ccccc1` (centres undefined), 68% (active); in that of `CCOc1ccc(S(=O)(=O)N(CC(=O)NCCc2ccc(OC)cc2)c2ccccc2)cc1`, 92%.
For the compound `Cc1ccc(Oc2coc3cc(OCC(=O)NC4CCCCC4)ccc3c2=O)cc1`, the survival is 55%.
In the case of `CC1C(=O)Nc2ccc(S(=O)(=O)Nc3ccccc3Br)cc2NC1=O` (centres undefined) it was 90%; in that of `CCOC(=O)c1nc(Nc2ccc(OC)cc2)c2ccccc2n1`, 153%; in that of `O=C(Nc1ccc2nc(SCCOc3ccccc3Cl)sc2c1)c1cccs1`, 49%.
To `CC(C)C(=O)Nc1c(C(=O)N2CCN(c3ccccc3F)CC2)oc2ccccc12` belongs 58%; to `COc1ccc(-c2csc3nc(-c4ccc(F)cc4)oc(=O)c23)cc1`, 61%.
In the case of `COc1ccc(NC(=O)Cn2cnc3sc(C)c(S(=O)(=O)N4CCN(c5ccccc5OC)CC4)c3c2=O)cc1OC` it was 67%; in that of `CCC(=O)N1CCc2cc(S(=O)(=O)NC(CC(C)C)C(=O)Nc3ccc(CC)cc3)ccc21` (centres undefined), 60% (active).
For the compound `Cc1ccccc1OCC(=O)Nc1ccc2[nH]c(=O)sc2c1`, the survival was 133%.
In the case of `CC(C)(Cc1nc2ccccc2[nH]1)c1nc2ccccc2[nH]1` it was 97%.
To `Cc1ccc(-n2c(=O)c3oc4ccccc4c3n(CC(=O)Nc3ccc(F)c(Cl)c3)c2=O)cc1C` belongs 65%; to `O=C(Nc1nc2ccccc2n1CCOc1ccccc1Cl)c1ccccc1`, 17% (active).
On to `Cc1ccc(C(=O)N2CCC(C(N)=O)CC2)cc1NC(=O)c1nsc2ccccc12`, for which the survival was 87%.
In the case of `Cc1ccc(-c2nc3ccccc3[nH]2)cc1NC(=O)COc1ccc(Cl)cc1Cl` it was 18% (active).
In the case of `S=C(Nc1ccccc1)N1CCOCC1` it was 89%; in that of `CCCCCNC(=O)c1c[nH]c2ccc(S(=O)(=O)N3CCC(C)CC3)cc2c1=O`, 97%; in that of `O=C(COc1ccccc1F)Nc1nnc(S(=O)(=O)N2CCCCCC2)s1`, 51% (active).
In the case of `Cc1nc2ncnn2c(C)c1CCC(=O)N1CCN(c2ccc(F)cc2)CC1` it was 89%; in that of `NC(=O)C1CCN(C(=O)C2CCN(S(=O)(=O)c3ccc(-n4cnnn4)cc3)CC2)CC1`, 97%.
Consider `CCSc1nc(=O)c2c(n1C)NC(=O)CC2c1ccc(O)cc1OC` (centres undefined), for which the survival is 57%.
To `CCC(C(=O)NCc1ccccc1OC)n1nc(C)n2c(cc3occc32)c1=O` (centres undefined) belongs 80%; to `COc1ccc(S(=O)(=O)N2CCC(C(=O)Nc3ccc(Oc4ccccc4)cc3)CC2)cc1`, 72%; to `CCC(Oc1ccccc1F)C(=O)N1CCC(c2nc3ccccc3s2)CC1` (centres undefined), 2% (active).
To `Cc1ccc(C(=O)Nc2nnc(S(=O)(=O)N(C)Cc3ccco3)s2)cc1` belongs 39% (active); to `Cc1ccc(-n2nc(CO)c(C(=O)NCc3cccs3)n2)cc1`, 92%.

The values are drawn from PubChem BioAssay AID463173 (ICCB-Longwood Screening Facility, Harvard Medical School, 2010).
